Measured values as given in the supplement of paper PMC6522484.
± gives the standard deviation of the averaged measurements.

The compounds below were run on SW480 (assay: TCF/Wnt firefly luciferase reporter signal relative to plate median (fraction of plate median); higher = higher Wnt reporter signal). Conditions: 5 µM; treatment time 24 h; reporter: 7TFP.
How it was run: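 On parallel plates, a Tecan F500 reader recorded either firefly luciferase or CellTiterGlo luminescence. The plates held colorectal cancer cells stably transduced with lentiviral TCF/Wnt firefly luciferase reporters (7TFP or TCF4/Wnt), seeded in 384-well format and treated 24 h later with library compounds at a final 5 µM for 24 h. Per-well signals were normalised to the plate median (webcellHTS2, additive, no log transformation), and two independent replicates were averaged.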
For CN1CCC(=C2c3ccccc3Sc3ccccc32)CC1, the “TCF/Wnt firefly luciferase reporter signal” value was 0.944 ± 0.071.
With NCc1ccc(S(N)(=O)=O)cc1 the “TCF/Wnt firefly luciferase reporter signal” value was 1.12 ± 0.078.
In the case of C/N=C(/NC#N)NCCSCc1csc(NC(=N)N)n1, the “TCF/Wnt firefly luciferase reporter signal” value is reported as 1.11 ± 0.064.
With C[C@@H]1O[C@H]2O[C@@H]3[C@@H](C)OC(c4ccc5c(c4O)C(=O)c4ccc(C[C@@](C)(O)CC(=O)O)c(O)c4C5=O)C[C@H]3O[C@H]2CC1=O (stereo not given in full) [Fridamycin D] the “TCF/Wnt firefly luciferase reporter signal” value was 1.08 ± 0.021.
In the case of COc1ccc2c(c1)[C@@]1(C)CCC(=O)C[C@H]1CC2 [5beta-12-METHOXY-4,4-BISNOR-8,11,13-PODOCARPATRIEN-3-ONE], the “TCF/Wnt firefly luciferase reporter signal” value is reported as 1.05 ± 0.057.
For Cc1cc(O)cc(=O)o1, the “TCF/Wnt firefly luciferase reporter signal” value was 1.03 ± 0.21.
CC(=O)OCC(=O)[C@@]1(O)CC[C@H]2[C@@H]3CCC4=CC(=O)C=C[C@]4(C)[C@H]3[C@@H](O)C[C@@]21C was tested, and the “TCF/Wnt firefly luciferase reporter signal” value was 1.11 ± 0.092.
In the case of NC[C@H]1O[C@H](O[C@H]2[C@H](O)[C@@H](O[C@H]3O[C@H](CO)[C@@H](O)[C@H](N)[C@H]3O)[C@H](N)C[C@@H]2N)[C@H](N)[C@@H](O)[C@@H]1O, the “TCF/Wnt firefly luciferase reporter signal” value is reported as 1.01 ± 0.021.
In the case of CC(CN1c2ccccc2Sc2ccccc21)N(C)C (stereo not given), the “TCF/Wnt firefly luciferase reporter signal” value is reported as 1.115 ± 0.0071.
CC(C)=CCc1c(O)cc2occ(-c3ccc4c(c3)OCO4)c(=O)c2c1O was tested, and the “TCF/Wnt firefly luciferase reporter signal” value was 0.902 ± 0.45.
For CO[C@H]1/C=C/O[C@@]2(C)Oc3c(C)c(O)c4c(O)c(c(/C=N/N5CCN(C)CC5)c(O)c4c3C2=O)NC(=O)/C(C)=C\C=C\[C@H](C)[C@H](O)[C@@H](C)[C@@H](O)[C@@H](C)[C@H](OC(C)=O)[C@@H]1C, the “TCF/Wnt firefly luciferase reporter signal” value was 1.08 ± 0.057.
For c1ccc2c(c1)CN1CCCC1=N2, the “TCF/Wnt firefly luciferase reporter signal” value was 0.944 ± 0.064.
With CC1(C)CC2C1CC[C@]1(CBr)CCC3C(CC(=O)O)C(=O)O[C@@]32C1 (stereo not given in full) [BROMO-3-HYDROXY-4-(SUCCIN-2-YL)-CARYOLANE gamma-LACTONE] the “TCF/Wnt firefly luciferase reporter signal” value was 1.095 ± 0.0071.
NC(=O)c1ccc[n+]([C@@H]2O[C@H](COP(=O)([O-])OP(=O)(O)OC[C@H]3O[C@@H](n4cnc5c(N)ncnc54)[C@H](O)[C@@H]3O)[C@@H](O)[C@H]2O)c1 was tested, and the “TCF/Wnt firefly luciferase reporter signal” value was 1.24 ± 0.071.
With COc1ccc(C2C(=O)c3ccccc3C2=O)cc1 the “TCF/Wnt firefly luciferase reporter signal” value was 0.94 ± 0.021.
For N=C1C=CC(=C(c2ccc(N)cc2)c2ccc(N)cc2)C=C1, the “TCF/Wnt firefly luciferase reporter signal” value was 0.819 ± 0.14.
In the case of CC(C(=O)O)c1ccc2c(c1)[nH]c1ccc(Cl)cc12 (stereo not given), the “TCF/Wnt firefly luciferase reporter signal” value is reported as 1.09 ± 0.021.
CO/N=C(\C(=O)N[C@@H]1C(=O)N2C(C(=O)O)=C(COC(C)=O)CS[C@H]12)c1csc(N)n1 was tested, and the “TCF/Wnt firefly luciferase reporter signal” value was 0.856 ± 0.074.
With Cc1cc(N)c2ccccc2[n+]1CCCCCCCCCC[n+]1c(C)cc(N)c2ccccc21 the “TCF/Wnt firefly luciferase reporter signal” value was 0.793 ± 0.11.
CCOc1ccc(Cc2nccc3cc(OCC)c(OCC)cc23)cc1OCC was tested, and the “TCF/Wnt firefly luciferase reporter signal” value was 0.95 ± 0.099.
With Nc1nccs1 the “TCF/Wnt firefly luciferase reporter signal” value was 0.986 ± 0.021.
CCC(C)C(=O)OC1[C@@H]2CC3=C4CC(=O)O[C@@H](c5ccoc5)[C@]4(C)CCC3[C@@](C)(C2=O)[C@@H](CC(=O)OC)C1(C)C (stereo not given in full) was tested, and the “TCF/Wnt firefly luciferase reporter signal” value was 0.938 ± 0.088.
CC(C)[C@@H]1CC[C@@H](C)C[C@H]1OC(=O)c1ccccc1 was tested, and the “TCF/Wnt firefly luciferase reporter signal” value was 0.996 ± 0.02.
With CCCCC(=O)Oc1ccccc1C(=O)O the “TCF/Wnt firefly luciferase reporter signal” value was 1 ± 0.2.
With NS(=O)(=O)c1cc(C2(O)NC(=O)c3ccccc32)ccc1Cl (stereo not given) the “TCF/Wnt firefly luciferase reporter signal” value was 0.981 ± 0.025.
CC1Cc2ccccc2N1NC(=O)c1ccc(Cl)c(S(N)(=O)=O)c1 (stereo not given) was tested, and the “TCF/Wnt firefly luciferase reporter signal” value was 1.055 ± 0.0071.
With Clc1ccccc1CN1CCc2sccc2C1 the “TCF/Wnt firefly luciferase reporter signal” value was 1.01 ± 0.071.
In the case of COc1cc(O)cc(OC)c1OC, the “TCF/Wnt firefly luciferase reporter signal” value is reported as 0.978 ± 0.0028.
C#C[C@]1(OC(C)=O)CC[C@H]2[C@@H]3CCC4=CC(=O)CC[C@@H]4[C@H]3CC[C@@]21C was tested, and the “TCF/Wnt firefly luciferase reporter signal” value was 0.768 ± 0.023.
In the case of CN1CCN(CC/C=C2/c3ccccc3Sc3ccc(S(=O)(=O)N(C)C)cc32)CC1, the “TCF/Wnt firefly luciferase reporter signal” value is reported as 0.983 ± 0.17.
COc1cccc2c1C(=O)c1c(O)c3c(c(O)c1C2=O)CC(O)(C(C)O)CC3OC1CC(NC=O)C(O)C(C)O1 (stereo not given) [Baumycin C2] was tested, and the “TCF/Wnt firefly luciferase reporter signal” value was 1.05 ± 0.014.
With COc1ccc(-c2cc(=O)c3cc(OC)ccc3o2)cc1 the “TCF/Wnt firefly luciferase reporter signal” value was 1.33 ± 0.014.
Oc1c(Cl)cc(Cl)c2cccnc12 was tested, and the “TCF/Wnt firefly luciferase reporter signal” value was 1.07 ± 0.021.
COC1=CC(=O)C(C(=O)c2ccccc2)=CC1=O was tested, and the “TCF/Wnt firefly luciferase reporter signal” value was 1.04 ± 0.063.
For CC(=O)OCC(=O)[C@@]1(O)CC[C@H]2[C@@H]3CCC4=CC(=O)CC[C@]4(C)[C@H]3C(=O)C[C@@]21C, the “TCF/Wnt firefly luciferase reporter signal” value was 1.04 ± 0.13.
For COc1ccc2c3c1O[C@H]1C[C@@H](O)C=C[C@@]31CCN(C)C2, the “TCF/Wnt firefly luciferase reporter signal” value was 1.05.
With CCS(=O)(=O)CCn1c([N+](=O)[O-])cnc1C the “TCF/Wnt firefly luciferase reporter signal” value was 0.862 ± 0.059.
In the case of CN1CCN(C2=Nc3ccccc3Oc3ccc(Cl)cc32)CC1, the “TCF/Wnt firefly luciferase reporter signal” value is reported as 0.89 ± 0.12.
With COc1c2c(c(O)c3c4c(c(C)cc13)C1OC3(C(OC)OC)OC1C(O[C@H]1C[C@@H](O)[C@@](O)(C(C)=O)[C@H](C)O1)(O4)C3(O)CO)C(=O)C(O)CC2O[C@H]1C[C@@](C)(O)[C@H](OC(C)=O)[C@H](C)O1 (stereo not given in full) [Trioxacarcin B] the “TCF/Wnt firefly luciferase reporter signal” value was 0.893 ± 0.14.
In the case of CC[C@H](C)[C@@H]1NC(=O)[C@H](C)NC1=O [Cyclo(alanylisoleucyl)], the “TCF/Wnt firefly luciferase reporter signal” value is reported as 0.992 ± 0.15.
